Screening data deposited in PubChem BioAssay by National Center for Advancing Translational Sciences (NCATS).
GLP1R ag: qHTS of GLP-1 Receptor Agonists; Glucagon-like peptide 1 receptor (Homo sapiens), P43220; HEK293 GLP-1R CRE-luciferase, luminescence, 4-6 h; cells express a hypersensitive GLP-1R form; Potency, µM (highest dose often 45.6 µM), for inactives: at the highest dose activation, hits mostly activators; 380,000 compounds, 0.007% hits; AID 624172, 2012; also: % of control where 0% means no effect
HEK293 tox: qHTS of GLP-1 Receptor Inverse Agonists: Cytotox Screen. AID 624418, 2012. Potency, µM (top dose mostly 38.3 µM), inactives show at the top dose activity change, negative = inhibition, actives largely listed as inhibitors. 410,000 compounds, 0.13% hits. HEK293 cAMP-luciferase reporter cells, luminescence, 24 h;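 also: loss of luciferase light is scored as toxicity; % is scaled to controls: 0 for no effect and ±100 for the full control effect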
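1536-well qHTS counterscreen of the MLSMR; 200 cells/uL, 12 h pre-incubation, 23 nL cpd, 24 h at 37 deg C 5% CO2, luciferase detection reagent, 12 min RT, luminescence. Inhibition = undesired.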
PTHR1 agonist: qHTS for PTHR1 Agonists: Primary Screen. 410,000 compounds, 0.075% hits. Parathyroid hormone/parathyroid hormone-related peptide receptor (Homo sapiens), Q03431. HEK293 GP2 PTHR1 cells, GloSensor cAMP luminescence, 1 h. Potency, µM (series often up to 115 µM), for inactives: at the top dose activation, most hits filed as activators; also: nearly all actives have a fitted effect of over 55% in size
Target sequence (Q03431 whole entry, looked up): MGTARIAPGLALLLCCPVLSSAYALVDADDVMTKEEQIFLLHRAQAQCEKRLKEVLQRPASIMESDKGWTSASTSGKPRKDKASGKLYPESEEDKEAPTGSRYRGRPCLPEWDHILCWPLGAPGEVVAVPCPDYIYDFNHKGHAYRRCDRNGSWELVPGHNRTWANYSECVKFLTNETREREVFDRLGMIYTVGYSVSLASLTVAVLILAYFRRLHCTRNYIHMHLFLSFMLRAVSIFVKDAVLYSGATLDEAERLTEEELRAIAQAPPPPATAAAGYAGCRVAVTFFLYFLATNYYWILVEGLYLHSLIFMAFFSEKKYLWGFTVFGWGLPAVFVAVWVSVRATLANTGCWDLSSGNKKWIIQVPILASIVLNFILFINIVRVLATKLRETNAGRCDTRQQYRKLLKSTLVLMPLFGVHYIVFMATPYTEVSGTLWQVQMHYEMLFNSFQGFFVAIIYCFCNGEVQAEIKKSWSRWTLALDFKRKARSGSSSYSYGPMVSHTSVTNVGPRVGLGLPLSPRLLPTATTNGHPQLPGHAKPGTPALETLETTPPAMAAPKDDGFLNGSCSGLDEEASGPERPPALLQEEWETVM
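HEK-293-derived GP2 cells expressing PTHR1 and a GloSensor cAMP reporter, 3,000/well, plated overnight, given luciferin plus IBMX (each 0.5 mM as added) for 1 h at 37 °C, then compound for 1 h at 37 °C. Luminescence was read after 15 min at room temperature.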
GLP1R inv ag: qHTS of GLP-1 Receptor Inverse Agonists (Inhibition Mode). Glucagon-like peptide 1 receptor (Homo sapiens), P43220. HEK293 GLP-1R CRE-luciferase, luminescence, 24 h; GLP-1R form is constitutively active. Potency, µM (highest dose often 38.3 µM), for the others: top-dose activity change, negative = inhibition, actives largely listed as inhibitors. 410,000 compounds, 1.6% hits. AID 624417, 2012; also: % is scaled to controls: 0 for no effect and ±100 for the full control effect; nearly all actives have a fitted effect of over 55% in size
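Luminescence readout: a drop in cAMP-driven luciferase signal flags inverse agonism at a constitutively active GLP-1R stably expressed in HEK293. Compound exposure lasted 24 hr at 37 deg C, 5% CO2.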
* hit, by the source's call; i = inactive; ? = inconclusive; / = no result shown; [ ] = dose if it differs, or a comment. A selection: hits, their analogues and other compounds. The true share with any hit is near 1.7%. Calls follow the shape of the dose curve; as a rule, active = well fitted curve in the direction sought with a large enough effect; inconclusive = small, poorly fitted or top-dose-only effect, or another doubt; inactive = no such curve, though single readings can be large; an effect the other way counts as inactive or inconclusive. Potency is read from the fitted curve at half-maximal effect.

SMILES | GLP1R ag | HEK293 tox | PTHR1 agonist | GLP1R inv ag
Cc1ccccc1-c1noc(-c2ccc(NCc3cccnc3)c([N+](=O)[O-])c2)n1 | / | 2% | -32% | 8%
CCN1CCCC1CNCC(O)COc1ccc(C(C)(C)C)cc1C (configuration not stated) | -1% | 8% | i | 5µM*
NC(=O)C(c1ccc(Br)cc1)c1ccc(C(=O)c2ccccc2)cc1 (configuration not stated) | 8% | -6% | -20% | 11µM*
O=C(O)c1ccc(Nc2nc3ccccc3n3cnnc23)cc1 | / | 1% | -7% | -13%
O=c1c2ccccc2nc(-c2ccccc2)n1O | -5% | 16% | i | -8%
O=C(N/N=C/c1ccc(O)c(O)c1)NC12CC3CC(CC(C3)C1)C2 | 13% | -3% | -17% | 57%
Cc1ccc(C(OCC(O)CNC(C)c2ccccc2)c2ccccc2)cc1 (configuration not stated) | 3% | ? | -19% | ?
COc1ccc(C(=O)N(CCc2ccccc2)Cc2ccccc2)c(OC)n1 | 15% | 7% | i | 5.6µM*
CCN(c1ccccc1)S(=O)(=O)c1ccc(NC(=O)c2cc(=O)c3cc(C)cc(C)c3o2)cc1 | / | -10% | i | 5%
Cc1c(Cl)cccc1NC(=O)CN1C(=O)CSc2ccc(S(=O)(=O)N3CCCC3)cc21 | / | 3% | 14% | -24%
COc1ccc2cc(CNCCOCCOCCNCc3ccc4cc(OC)ccc4c3)ccc2c1 | -37% | 4µM* | i | ?
Cc1cc(C)c2nc(N(CCCN(C)C)C(=O)c3ccc4c(c3)CCCC4)sc2c1 | -10% | ? | i | 4.5µM*
COC(=O)C1=C(CN2CCN(C)CC2)NC(=O)NC1c1cc(C)ccc1C (configuration not stated) | 3% | -9% | -6% | 0%
CN(C)C(=O)CCSC(SCCC(=O)O)c1cccc(/C=C/c2ccc3ccc(Cl)cc3n2)c1 (configuration not stated) | 29% | / | / | /
Cc1cc(NC(=O)Nc2ccc(Cl)c(Cl)c2)no1 | -7% | -13% | -5% | ?
Cc1ccc2cccc(N=Cc3c(C)[nH]n(-c4ccccc4)c3=O)c2n1 | 20% | 8% | -7% | 5.6µM*
N#Cc1ccc(CSc2nnc(-c3ccccn3)n2-c2ccccc2)cc1 | 2% | 13% | i | -6%
CCN(c1cccc(C)c1)C(CNS(=O)(=O)c1ccccc1)c1ccccc1 (configuration not stated) | / | -3% | -17% | ?
COc1ccccc1N(C)S(=O)(=O)c1ccc(Cl)c(C(=O)NNC(=O)c2ccccc2O)c1 | -3% | -12% | -3% | 11µM*
Cc1cc(C)c2cc(C(=O)N(C)C3CCN(C)CC3)[nH]c2c1 | 9% | 7% | i | 5µM*
CCOC(=O)c1c(CSc2ccc(CC)cc2)oc2ccc(O)c(CN(C)C)c12 | 18% | ? | -11% | 2.5µM*
COc1cc(/C=C2\SC(=S)N(Nc3ccccc3)C2=O)ccc1O | -1% | 10µM* | -30% | ?
O=C(NC(Cc1ccccc1)C(=O)N1CCc2ccccc2C1)c1ccccc1 (configuration not stated) | 13% | 2% | -21% | 8.9µM*
COc1cccc(Nc2nc(-c3cccs3)nc3ccccc23)c1 | 27% | -5% | i | 11µM*
CC(=O)Nc1ccc(-c2csc(NC(=O)Cc3cccc(F)c3)n2)cc1 | 11% | 8% | -42% | 11µM*
SMILES | GLP1R ag | HEK293 tox | PTHR1 agonist | GLP1R inv ag
N#Cc1c(NC(=O)CCN2C(=O)c3ccccc3C2=O)oc(-c2ccccc2)c1-c1ccccc1 | -4% | 4% | i | ?
O=C(CSc1nc2ccccc2s1)N1c2ccccc2Sc2ccc(C(F)(F)F)cc21 | -4% | 3% | i | 5µM*
Oc1ccc2ccccc2c1-c1sc(Nc2ccccc2)n[n+]1-c1ccc(F)cc1 | 10% | -17% | i | ?
COc1ccc(Cl)cc1NC(=O)C1CCN(c2ncnc3c2nc2n3CCCCC2)CC1 | / | 3% | i | -2%
O=C(NNC(=S)NC(=O)c1ccccc1Cl)c1cccc([N+](=O)[O-])c1 | 2% | -7% | -8% | 1%
C1=C(CCNc2ncnc3c2[nH]c2ccccc23)CCCC1 | -7% | -36% | -26% | 4.5µM*
Clc1cccc(CSc2ccc(-c3cccs3)nn2)c1 | / | 5% | -51% | ?
O=C1C=C(CO)OCC1=O | -1% | / | / | /
Cc1cccc(NS(=O)(=O)c2ccc(Cl)c(C(=O)Nc3ccccc3C)c2)c1 | / | -5% | i | ?
CCCCn1c(CNC(=O)C23CC4CC(CC(C4)C2)C3)nnc1SC(C)CC (configuration not stated) | 2% | -15% | i | 3.5µM*
COc1ccc(C(=O)N/N=C/c2ccc(OC)c(COc3ccc(F)cc3F)c2)cc1 | -15% | -12% | i | ?
Cc1ccc(C)c(N2CCN(CCCNC(=O)Cn3cccc3C(=O)c3ccccc3C)CC2)c1 | 2% | 10µM* | -42% | ?
CC(C)C[C@@H](C(=O)NCc1ccco1)N1C(=O)N2CCc3c([nH]c4ccccc34)[C@@]2(C)C1=O | -1% | 4% | -15% | 10µM*
CN(C)c1ccc(CNC(=O)CCC(=O)N2Cc3ccccc3Oc3ncccc32)cc1 | / | -3% | 16% | -11%
Cc1cccc(Cn2c(=O)n(CC3CCC(C(=O)N4CCOCC4)CC3)c(=O)c3sccc32)c1 (configuration not stated) | / | -6% | -22% | 4%
O=C(c1ccc(Cl)cc1)N1CCN(CCOc2ccccc2)CC1 | 15% | -7% | -17% | 11µM*
N/C(=N\OC(=O)c1ccc(Cl)cc1[N+](=O)[O-])c1ccccn1 | 1% | ? | -62% | ?
Cc1cccc(C)c1NC(=O)c1cc(S(N)(=O)=O)c(Cl)cc1O | -2% | / | / | /
CCN1CCN(CC(=O)Nc2sc3c(c2C#N)CCC(C)C3)CC1 (configuration not stated) | 3% | -9% | i | 2µM*
CN(c1cccc(NC(=O)CN(c2cccc(Cl)c2)S(=O)(=O)c2ccc(Cl)cc2)c1)S(C)(=O)=O | 3% | 27% | -22% | 7.9µM*
Cc1c(C)c2ccc(OCC(=O)Nc3ccccn3)c(C)c2oc1=O | -5% | 19% | -27% | 10µM*
COc1cccc(C(c2ccccc2)N2C3CCC2CN(S(=O)(=O)c2ccc(F)cc2)CC3)c1 (configuration not stated) | -20% | 2% | i | 3.5µM*
CN1CCN(c2nc(-c3ccc(Br)cc3)nnc2-c2ccccc2)CC1 | 25% | -2% | i | 8.9µM*
COc1ccc(C2CN=NC23CCCc2ccccc2C3=O)cc1 (configuration not stated) | -4% | -7% | -23% | 0%
S=C(Nc1cc(Cl)cc(Cl)c1)NC1CCN(Cc2ccccc2)CC1 | -2% | ? | i | 4µM*
